Experimental data from article PMC4336329 (PLoS ONE, 2015).
Among all 310,000 compounds or so, about 14,000 (4.5%) showed an effect of 50% or more. Effects have a minus sign here. Only a selection was taken, and strong results are over-represented in it overall.

Molecular target: human ether-à-go-go-related gene (hERG) potassium channel (human, UniProt Q12809)
Test: primary screen, population patch clamp on CHO cells stably expressing hERG; higher = less effect of the substance
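Also: peak tail current of the secondary pulse compared with the same well before compound.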

human ether-à-go-go-related gene (hERG) potassium channel, sequence (Q12809 whole entry, looked up): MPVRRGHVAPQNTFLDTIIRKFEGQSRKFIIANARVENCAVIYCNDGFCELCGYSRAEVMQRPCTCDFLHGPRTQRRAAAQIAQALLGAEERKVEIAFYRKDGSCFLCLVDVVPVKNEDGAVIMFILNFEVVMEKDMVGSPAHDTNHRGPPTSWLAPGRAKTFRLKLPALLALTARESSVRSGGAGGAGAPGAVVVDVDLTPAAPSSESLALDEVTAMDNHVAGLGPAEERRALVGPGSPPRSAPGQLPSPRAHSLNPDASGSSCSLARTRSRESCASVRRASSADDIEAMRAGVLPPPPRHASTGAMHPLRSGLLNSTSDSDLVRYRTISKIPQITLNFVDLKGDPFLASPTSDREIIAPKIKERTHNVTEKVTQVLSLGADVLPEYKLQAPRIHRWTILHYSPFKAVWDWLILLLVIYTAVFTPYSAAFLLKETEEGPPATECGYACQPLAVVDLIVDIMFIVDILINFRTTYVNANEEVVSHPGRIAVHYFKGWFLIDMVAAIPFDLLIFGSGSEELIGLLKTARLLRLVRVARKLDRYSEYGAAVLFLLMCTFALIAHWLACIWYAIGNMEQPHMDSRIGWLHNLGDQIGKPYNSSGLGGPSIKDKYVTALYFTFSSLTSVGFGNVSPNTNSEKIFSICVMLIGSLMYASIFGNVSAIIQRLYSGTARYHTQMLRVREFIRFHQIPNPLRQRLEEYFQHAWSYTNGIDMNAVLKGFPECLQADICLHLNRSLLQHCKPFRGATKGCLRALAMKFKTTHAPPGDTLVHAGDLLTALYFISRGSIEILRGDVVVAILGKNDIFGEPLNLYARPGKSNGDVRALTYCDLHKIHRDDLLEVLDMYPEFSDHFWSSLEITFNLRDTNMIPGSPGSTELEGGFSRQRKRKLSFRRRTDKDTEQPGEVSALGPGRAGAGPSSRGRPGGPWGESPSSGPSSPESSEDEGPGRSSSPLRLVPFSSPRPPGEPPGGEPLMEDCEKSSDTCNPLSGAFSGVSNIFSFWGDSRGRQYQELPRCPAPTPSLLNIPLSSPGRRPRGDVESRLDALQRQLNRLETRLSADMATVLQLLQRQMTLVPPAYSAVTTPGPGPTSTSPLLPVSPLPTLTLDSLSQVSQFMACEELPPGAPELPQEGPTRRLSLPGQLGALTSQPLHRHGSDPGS

| SMILES | hERG current change (%, negative = inhibition) at 10uM [%] |
| --- | --- |
| c1cnc2ccc(C(c3nnnn3C3CCCCC3)N3CCCCC3)cc2c1 (stereo not shown) | -15.6 |
| COc1ccc(NC(=O)C(=O)NCCN2CCN(C(=O)c3ccc(C(C)(C)C)cc3)CC2)cc1 | -2.54 |
| CCOC(=O)C1CCCN(C(=O)/C=C/c2ccc(OC)cc2)C1 (stereo not shown) | -23.6 |
| COc1cc(OC)nc(Oc2ccccc2C(=O)Oc2ccc(C)cc2)n1 | -25.1 |
| O=C(COc1cccc(-n2cnnn2)c1)Nc1ccc([N+](=O)[O-])cc1 | -43.6 |
| CCn1ccnc1CN(C)Cc1cn(C)nc1-c1ccccc1F | 13.2 |
| Cc1cnc(NC2=NCCC2)s1 | 5.05 |
| Cc1ccc(OCC(O)CN2CCN(c3ccccc3)CC2)cc1 (stereo not shown) | -38.6 |
| CCCCOc1ccc(-c2csc(N)n2)cc1[N+](=O)[O-] | 11.2 |
| O=C(CN1CCOCC1)N/N=C/c1ccc(-c2ccc(Br)cc2)o1 | -67.1 |
| Cc1cc(-n2c(C)cc(C(=O)CSc3nnnn3-c3ccc(Cl)cc3)c2C)no1 | -3.04 |
| O=C(NCc1ccc2c(c1)OCO2)C1(S(=O)(=O)c2ccccc2)CC1 | 13.4 |
| Cc1ccc(C)c(S(=O)(=O)N2CCN(C(=O)CCNC(=O)c3ccc(Br)cc3)CC2)c1 | -33.4 |
| Fc1cccc(CN2CCN3CCCC3C2C2CCCCC2)c1 (stereo not shown) | -8.93 |
| Fc1ccccc1N1CCN(Cc2ccc3c(c2)OCO3)CC1 | -26.8 |
| O=C(Nc1nnc(-c2ccc3c(c2)CCCC3)o1)C1CCCCC1 | 4.3 |
| COc1ccc(CCNC(=O)COc2ccc([N+](=O)[O-])cc2)cc1 | -31.1 |
| Cc1ccc(-c2nnc(SCC(N)=O)nc2-c2ccc(C)cc2)cc1 | -24.2 |
| CCOc1ccc(N(CC(=O)NCCCOC)S(C)(=O)=O)cc1 | 4.53 |
| COn1c(=O)c(=O)n(OC)c2ccccc21 | -3.45 |
| COc1cc(C2=NOC(C(=O)NC3CCCCC3)C2)cc(OC)c1OC (stereo not shown) | -8.08 |
| CCOc1ccccc1C1CC(=O)Nc2cc(OC)c(OC)cc21 (stereo not shown) | 13.2 |

| SMILES | hERG current change (%, negative = inhibition) at 10uM [%] |
| --- | --- |
| O=C(/C=C/c1ccco1)N1CCN(c2ccccc2)CC1 | -1.71 |
| C/C(=N/N1CCN(Cc2cccc3ccccc23)CC1)c1cccnc1 | -50.1 |
| Cc1cc(NC(=O)CCCn2cnc([N+](=O)[O-])n2)no1 | 1.48 |
| CCn1ccnc1CN1CCCC(CO)(Cc2cccc(OC)c2)C1 (stereo not shown) | -17.7 |
| Cc1ccccc1CNC(=O)C1CCC(=O)N(Cc2cccc(F)c2)C1 (stereo not shown) | -8.38 |
| O=C(N/N=C/c1ccc(Br)o1)/C(=C/c1ccc([N+](=O)[O-])cc1)NC(=O)c1ccccc1 | -60.1 |
| COc1ccc(-n2nc(C(=O)NCC(=O)NC(C)C)c3ccccc3c2=O)cc1 | 13.7 |
| COc1ccc(CCN(C)C(=O)c2cc(-c3ccccc3)nc3ccccc23)cc1OC | -4.79 |
| COc1cccc(CNS(=O)(=O)c2cc3c(cc2C)NC(=O)CO3)c1 | -25.4 |
| Cl.OC(COc1cccc2ccccc12)CN1CCN(c2ccccn2)CC1 (stereo not shown) | -49.2 |
| O=C(O)c1ccc(N/N=C/C2=C(N3CCOCC3)C(=C\c3ccccc3)/CC2)cc1 | 7.96 |
| CC1(C)NC(=O)N(CC(=O)NNC(=O)c2ccccc2F)C1=O | 3.42 |
| Cc1cccc(OCc2n(CC(=O)OC3CC(C)CCC3C(C)C)c3ccccc3[n+]2C)c1.[Cl-] (stereo not shown) | -75 |
| COc1ccc(/C=N\NC(=O)CCN2CCN(c3ccccc3)CC2)cc1OC | -56.9 |
| COc1cccc(NC(=O)CSc2nc3c(sc4ccccc43)c(=O)n2CCN(C)C)c1.Cl | -65.5 |
| CCSc1sccc1C1C(C#N)=C(N)N(c2cccnc2)C2=C1C(=O)CCC2 (stereo not shown) | -31.5 |
| COc1ccccc1CN1CCN(C(c2ccccc2)c2ccccc2)CC1.O=C(O)C(=O)O | -55.1 |
| COc1ccc(Nc2nc3ccccc3n3nnnc23)cc1 | -7.93 |
| CCN1CCN(C(=O)c2ccc(Cl)c(S(=O)(=O)N3CCCCC3)c2)CC1 | -69.8 |
| COC(=O)Cn1c(=O)c(=O)n(CC(=O)OC)c2ccccc21 | 22.7 |
| CN(C)Cc1c(C(=O)N/N=C/C=C/c2ccccc2)nnn1-c1nonc1N | -24.9 |
| COc1cc(NC(=O)CCN2CCN(c3ccccc3F)CC2)cc(OC)c1 | -56.6 |

| SMILES | hERG current change (%, negative = inhibition) at 10uM [%] |
| --- | --- |
| Cc1cc(C)nc(N2CCC(C(=O)Nc3ccc4c(c3)CCC4)CC2)n1 | 17.3 |
| Cc1cc(C)c(NC(=O)COC(=O)c2c(C)noc2C)c(Cl)c1 | 13.8 |
| CC1CCc2c(sc3ncnc(N4CCOCC4)c23)C1 (stereo not shown) | -16.6 |
| CC(C)CC(NC(N)=O)C(=O)NCCc1ccc(Cl)cc1Cl (stereo not shown) | 3.07 |
| N#Cc1ccc(C(=O)OCCCc2cc3ccccc3c(=O)o2)cc1 | -69.4 |
| Cc1ccccc1-n1cnnc1SCC(=O)N1CCN(c2ccccc2)CC1 | -57.7 |
| O=C1N(CC(=O)N2CCc3ccccc32)CCN1Cc1ccc(Cl)cc1 | -11.8 |
| CN(C)CCCN=Cc1c(O)n(Cc2ccc3c(c2)OCO3)c(=O)c2ccccc12 | -49.1 |
| Clc1ccc(CN2CCC(c3nc4ccc(Cl)cc4[nH]3)CC2)cc1 | -80.7 |
| Cc1ccc(S(=O)(=O)N2CCC(C(=O)NNC(=O)c3ccccc3)CC2)cc1 | 18.9 |
| O=C(NCCCN1CCCC1=O)c1ccccc1NS(=O)(=O)c1ccc(Br)cc1 | 1.59 |
| Cc1cc(OCc2cc(C(=O)N(C)CC3CCOCC3)no2)cc(C)c1Cl | -69 |
| O=C(NCCSCc1ccccc1)c1ccc(C2SCC(=O)N2Cc2ccccc2)cc1 (stereo not shown) | -8.07 |
| CCOC(=O)C1CCC(CNCc2ccccc2C)CC1.Cl (stereo not shown) | -24.4 |
| CCNc1nc(NCC)nc(OCC(=O)O)n1 | 7.6 |
| Cc1nc(NCCc2ccc(O)cc2)c2nnn(Cc3ccccc3)c2n1 | 0.0141 |
| CCOc1ccc(CNC2CCCc3ccccc32)cc1.O=C(O)C(=O)O (stereo not shown) | -68.1 |
| Cc1ccccc1NC(=S)N(Cc1cccs1)C1CCCC1 | 5.42 |
| Cc1ccccc1-c1nc(CN2CCC(C(=O)O)CC2)c(C)o1 | -18.6 |
| Cc1[nH]nc2c1C(c1ccco1)C(C#N)=C(N)O2 (stereo not shown) | 18.4 |
| COc1ccc(NC(=O)CN2CCCCCC2)cc1OC | 3.79 |
| CN(Cc1c(F)cccc1Cl)S(=O)(=O)c1cccs1 | -19.8 |

| SMILES | hERG current change (%, negative = inhibition) at 10uM [%] |
| --- | --- |
| COc1ccc(C)cc1-n1c(SCC(=O)NC2CC2)nc2ccccc2c1=O | -17.4 |
| COC(=O)C1=C(N)N(c2ccccc2C(F)(F)F)C2=C(C(=O)CCC2)C1c1ccc2c(c1)OCO2 (stereo not shown) | 20.5 |
| O=C(COC(=O)c1ccccc1O)Nc1cc([N+](=O)[O-])ccc1Cl | -21.5 |
| CCOc1ccc(CCNC(=O)c2ccc(S(=O)(=O)N3CCCC3)cc2)cc1OCC | -8.47 |
| CCOC(=O)c1nn(-c2ccc(C)cc2)c(=O)cc1OCC(=O)Nc1cccc(OC)c1 | 1.6 |
| CC(C)CCNC(=O)C1CCC(=O)N1CCc1ccccc1 (stereo not shown) | 9.14 |
| CC(C)(C)c1ccc(C(=O)N2CCN(CCNC(=O)C(=O)Nc3ccc(F)cc3)CC2)cc1 | -52.5 |
| CCCCCCOc1ccc(/C(C)=N/NC2=NCCN2)cc1[N+](=O)[O-] | -81.3 |
| COCCNC(=O)c1ccc(CS(=O)(=O)c2cccc(C(F)(F)F)c2)o1 | 4.09 |
| O=C(Nc1ccccc1N1CCCCC1)c1cccc(Cl)c1 | 13.5 |
| O=C(c1ccc2ccccc2n1)N1CCN(c2ccccc2O)CC1 | -0.197 |
| CCNC(=S)Nc1ccc(Cl)cc1Cl | -14 |
| COc1ccccc1N1CCN(C(=O)CCNC(=O)Cn2ccc3ccccc3c2=O)CC1 | 2.62 |
| O=C(O)CCC(=O)N1CCN(Cc2ccc3c(c2)OCO3)CC1 | 11.6 |
| Cc1csc(NC(=O)CSc2nncc(=O)n2N)n1 | 19 |
| Clc1ccccc1OCCCCN1CCCC1 | -29.6 |
| COC(=O)c1ccccc1NC(=O)Cn1c(=O)n(CCC(=O)NC2CCN(Cc3ccccc3)CC2)c(=O)c2ccccc21 | -34.8 |
| CCC(=O)Nc1ccc2c(c1)nc(CCN1CCN(C)CC1)n2C | 29.3 |
| CC(=O)N1CCN(c2nc(CC(C)C)c3c(c2C#N)CCC3)CC1 | -9.82 |
